According to the supplement of paper PMC13380429:

Legend:
[1] = system: Vero E6 infected with SARS-CoV-2; assay: morphology score (similarity to uninfected cells); higher = more like uninfected cells; details: 24 h
[2] = system: Vero E6 infected with SARS-CoV-2; assay: SARS-CoV-2 infection rate relative to infected DMSO; higher = more infection, active = 60 or less; details: 24 h

SMILES | morphology score [1] | SARS-CoV-2 infection rate [2]
CCCc1nc(C(C)(C)O)c(C(=O)OCc2oc(=O)oc2C)n1Cc1ccc(-c2ccccc2-c2nnn[nH]2)cc1 [olmesartan-medoxomil] (10 µM) | -0.0296 | 116% (inactive)
Nc1ccncc1 [dalfampridine] (10 µM) | 0.0807 | 103% (inactive)
C=C1/C(=C\C=C2/CCC[C@]3(C)[C@@H]([C@H](C)/C=C/[C@@H](O)C4CC4)CC[C@@H]23)C[C@@H](O)C[C@@H]1O [calcipotriol] (10 µM) | -0.273 | 103% (inactive)
C[C@H](CCC(=O)O)[C@H]1CC[C@H]2[C@@H]3CC[C@@H]4C[C@H](O)CC[C@]4(C)[C@H]3C[C@H](O)[C@]12C [deoxycholic-acid] (10 µM) | 0.0921 | 104% (inactive)
CC(C)N(CCC(C(N)=O)(c1ccccc1)c1ccccn1)C(C)C (stereo not given) [disopyramide] (10 µM) | 0.157 | 104% (inactive)
COC(=O)[C@H](NC(=O)c1cc(-c2ccccc2)nc2ccccc12)c1ccccc1 (10 µM) | 0.0787 | 100% (inactive)
Cc1n[nH]c2ccc(-c3cncc(OC[C@@H](N)Cc4ccccc4)c3)cc12 (10 µM) | 0.111 | 92.5% (inactive)
C=C[C@]1(C)C[C@@H](OC(=O)CS[C@@H]2C[C@H]3CC[C@@H](C2)N3C)[C@]2(C)[C@H](C)CC[C@]3(CCC(=O)[C@H]32)[C@@H](C)[C@@H]1O [retapamulin] (10 µM) | 0.0286 | 109% (inactive)
C[C@H](N[C@@H](CCc1ccccc1)C(=O)O)C(=O)N1CCC[C@H]1C(=O)O [enalaprilat] (10 µM) | -0.0398 | 107% (inactive)
CCN1CCN(c2ccc(C(C)(C)NC(=O)c3cc4[nH]c5ccccc5c(=O)c4cc3F)cn2)CC1 (10 µM) | 0.572 | 55% (active)
COC1=C(OC)C(=O)C(CCCCCCCCCCO)=C(C)C1=O [idebenone] (10 µM) | -0.0056 | 92.5% (inactive)
CNc1ncc2cc(-c3cc(NC(=O)NCCC(C)(C)C)c(F)cc3C)c(C)nc2n1 (10 µM) | 0.18 | 106% (inactive)
CC[n+]1c(-c2ccccc2)c2cc(N)ccc2c2ccc(N)cc21 [homidium] (10 µM) | 0.276 | 99.5% (inactive)
Cc1cc2nc3c(=O)[nH]c(=O)nc-3n(C[C@H](O)[C@H](O)[C@H](O)CO)c2cc1C [riboflavin] (10 µM) | 0.208 | 102% (inactive)
CCCCCCCCCCCCc1ccc(S(=O)(=O)Nc2nncs2)cc1 (10 µM) | 0.158 | 93% (inactive)
c1cnc2c([O][Ga]([O]c3cccc4cccnc34)[O]c3cccc4cccnc34)cccc2c1 [gallium-triquinolin-8-olate] (10 µM) | 0.775 | 16.5% (active)
CNc1ncnc2c1ncn2[C@@H]1O[C@H](CO)[C@@H](O)[C@H]1O [N6-methyladenosine] (10 µM) | -0.0577 | 100% (inactive)
NCCCCCc1c[nH]cn1 [impentamine] (10 µM) | 0.128 | 92.5% (inactive)
C=C1CC[C@H](O)C/C1=C/C=C1\CCC[C@]2(C)[C@@H]([C@H](C)/C=C/[C@H](C)C(C)C)CC[C@@H]12 [ergocalciferol] (10 µM) | 0.0614 | 93.5% (inactive)
O=C(O)[C@H](O)[C@@H](O)[C@H](O[C@@H]1O[C@H](CO)[C@H](O)[C@H](O)[C@H]1O)[C@H](O)CO [maltobionic-acid] (10 µM) | 0.138 | 92.5% (inactive)

SMILES | morphology score [1] | SARS-CoV-2 infection rate [2]
COc1cccc(-c2ccc(NC(=O)C3=C(C(=O)O)CCC3)c(F)c2)c1 (10 µM) | 0.159 | 94.5% (inactive)
C#CCN(C)Cc1ccccc1 [pargyline] (10 µM) | 0.0803 | 108% (inactive)
COc1cc(NC(=O)c2cccc(-n3cc(NC(=O)Nc4cccc(C)c4)cn3)c2)cc(OC)c1OC (10 µM) | -0.0791 | 104% (inactive)
CCCCOc1ccc(-c2cncc(C(=O)NCc3cccnc3N3CCOCC3)c2)cc1Cl (10 µM) | -0.147 | 108% (inactive)
CN[C@@H](C)C(=O)N[C@H](C(=O)N1CCC[C@H]1C(=O)Nc1snnc1-c1ccccc1)C1CCCCC1 (10 µM) | -0.0857 | 110% (inactive)
Cc1coc2c1C(=O)C(=O)c1c-2ccc2c(C)cccc12 [tanshinone-I] (10 µM) | -0.0142 | 106% (inactive)
N#Cc1cccc(-c2c[nH]c3ncnc(N4CCOCC4)c23)c1 (10 µM) | 0.304 | 108% (inactive)
C=C(C)CN1CC[C@]23c4c5ccc(O)c4O[C@H]2c2[nH]c4ccccc4c2C[C@@]3(O)C1C5 (10 µM) | 0.0617 | 108% (inactive)
COc1cc(O)c2c(c1)C(=O)c1cc(C)cc(O)c1C2=O [rheochrysidin] (10 µM) | 0.119 | 109% (inactive)
O=S(=O)(O)c1ccc2[nH]c(-c3ccccc3)nc2c1 [phenylbenzimidazole-sulfonic-acid] (10 µM) | 0.087 | 104% (inactive)
C/C(=C(\CCOP(=O)(O)O)SC(=O)c1ccccc1)N(C=O)Cc1cnc(C)nc1N [benfotiamine] (10 µM) | -0.0264 | 112% (inactive)
O=S1(=O)OC(c2ccc(O)cc2)(c2ccc(O)cc2)c2ccccc21 [phenolsulfonphthalein] (10 µM) | 0.1 | 105% (inactive)
CC1=C(/C=C/C(C)=C/C=C/C(C)=C/C=C/C=C(C)/C=C/C=C(C)/C=C/C2=C(C)C(=O)[C@@H](O)CC2(C)C)C(C)(C)C[C@H](O)C1=O [astaxanthin] (10 µM) | 0.0152 | 107% (inactive)
CCn1cc(C(=O)O)c(=O)c2cnc(N3CCCC3)nc21 [piromidic-acid] (10 µM) | 0.0342 | 99.5% (inactive)
Nc1nc(-c2nn(Cc3ccccc3F)c3ncccc23)ncc1C1CC1 (0.833333 µM) | -0.057 | 102% (inactive)
C=CCc1ccc(O)c(-c2cc(CC=C)ccc2O)c1 [magnolol] (10 µM) | 0.249 | 108% (inactive)
O=C(O)Cc1ccccc1Nc1c(Cl)cccc1Cl [diclofenac] (10 µM) | -0.00811 | 106% (inactive)
CC1(C)OC(=O)NC1=O [dimethadione] (10 µM) | -0.0571 | 102% (inactive)
N=C(N)SCCc1c[nH]cn1 [imetit] (10 µM) | 0.1 | 106% (inactive)
OCc1cc([C@@H](O)CNCCCCCCOCCOCc2c(Cl)cccc2Cl)ccc1O [vilanterol] (10 µM) | 0.0228 | 111% (inactive)

SMILES | morphology score [1] | SARS-CoV-2 infection rate [2]
CCOc1nc2cccc(C(=O)O)c2n1Cc1ccc(-c2ccccc2-c2nnn[nH]2)cc1 [candesartan] (10 µM) | 0.175 | 105% (inactive)
NC(=O)CCCCn1ccc(/N=C(\N)NCC(F)(F)F)n1 (10 µM) | 0.00958 | 100% (inactive)
Cc1ccc(-c2nc3ccc(C)cn3c2CC(=O)N(C)C)cc1 (10 µM) | 0.137 | 98.5% (inactive)
CC[N+](C)(CC)CCOC(=O)C1c2ccccc2Oc2ccccc21 [methantheline] (10 µM) | 0.0949 | 106% (inactive)
COc1ccc(Nc2nccc(NCCO)n2)cc1 [cardiogenol-C] (10 µM) | 0.0849 | 100% (inactive)
CCC(CC)[C@H](NC(C)=O)[C@@H]1[C@H](O)[C@@H](C(=O)O)C[C@H]1NC(=N)N [peramivir] (10 µM) | 0.00579 | 102% (inactive)
C[C@@H](N)[C@H]1CC[C@H](C(=O)Nc2ccncc2)CC1 (10 µM) | 0.243 | 106% (inactive)
CC1(C)CC(O)CC(C)(C)N1[O] [tempol] (10 µM) | 0.209 | 97% (inactive)
O=C(O[C@@H]1Cc2c(O)cc(O)cc2O[C@@H]1c1ccc(O)c(O)c1)c1cc(O)c(O)c(O)c1 [epicatechin-gallate-(-)] (10 µM) | 0.106 | 100% (inactive)
CCOC(=O)Nc1ccc2c(c1)N(C(=O)CCN(CC)CC)c1ccccc1S2 [ethacizin] (10 µM) | 0.00909 | 112% (inactive)
Cc1c(-c2ccccc2)oc2c(C(=O)OCCN3CCCCC3)cccc2c1=O [flavoxate] (10 µM) | 0.4 | 88% (inactive)
C1CCN2C[C@@H]3C[C@@H](CN4CCCC[C@@H]34)[C@H]2C1 [sparteine-sulfate] (10 µM) | 0.00477 | 112% (inactive)
O=C([O-])CN1CCN(CC(=O)[O-])CCN([C@H](CO)[C@H](O)CO)CCN(CC(=O)[O-])CC1.[Gd+3] (racemic) [gadobutrol] (10 µM) | -0.0306 | 109% (inactive)
Cc1ccnc(NS(=O)(=O)c2ccc(N)cc2)n1 [sulfamerazine] (10 µM) | 0.0324 | 108% (inactive)
CC1CCc2cc(F)cc3c(=O)c(C(=O)O)cn1c23 (stereo not given) [flumequine] (10 µM) | -0.154 | 116% (inactive)
c1cc2c3c(c1)c1c(n3CCNC2)CCCC1 (10 µM) | -0.0322 | 104% (inactive)
CC(C)C[C@@H](N)C1(c2ccc(Cl)cc2)CCC1 (10 µM) | -0.0886 | 116% (inactive)
O=c1c2ccccc2oc2ccccc12 [xanthone] (10 µM) | 0.219 | 104% (inactive)
CC(C)=CCC/C(C)=C/CC/C(C)=C/CCC(=O)OC/C=C(\C)CCC=C(C)C [geranyl-farnesylacetate] (10 µM) | -0.0168 | 99% (inactive)
Cc1ccc(C(=O)N(CCCN)[C@@H](c2nc3cc(Cl)ccc3c(=O)n2Cc2ccccc2)C(C)C)cc1 [ispinesib] (0.833333 µM) | -0.37 | 110% (inactive)
